This is an account of results in PMC7862700, “An all-to-all approach to the identification of sequence-specific readers for epigenetic DNA modifications on cytosine”.

Holding throughout (assay): DAPPL (digital affinity profiling via proximity ligation, sequencing); 10 mM Tris-HCl pH 7.5, 50 mM NaCl, 1 mM DTT, 4% glycerol, room temperature, 30 min; GST-TFs on glutathione beads, 16-mer random dsDNA library, 0.1% formaldehyde crosslink after washing; high values mean tight binding
For one assay, the target named is T1, FEV (Homo sapiens, UniProt Q99581 1-238).
T1 sequence: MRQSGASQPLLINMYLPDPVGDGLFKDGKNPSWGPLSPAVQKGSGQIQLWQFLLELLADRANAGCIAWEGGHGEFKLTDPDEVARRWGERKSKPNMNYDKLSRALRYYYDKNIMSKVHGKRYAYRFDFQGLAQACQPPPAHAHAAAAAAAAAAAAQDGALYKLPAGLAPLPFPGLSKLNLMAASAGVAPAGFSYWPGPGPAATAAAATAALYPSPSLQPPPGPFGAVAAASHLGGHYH
The following applies: protein: recombinant; tags: N-terminal GST; dsDNA, one strand shown. In a few lines:
(§1)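 In yeast, human transcription factors were expressed with a GST fusion, then pulled down on glutathione beads and given DNA barcodes. Pooled with a tag-only sample, they were exposed to 200 nmole of a 16-mer random double-stranded DNA library (Tris/NaCl/DTT/glycerol buffer, room temperature, 30 min), washed, crosslinked with 0.1% formaldehyde, proximity-ligated using BsaI/T4 ligase for 1 h at 37 °C, PCR-amplified and read on an Illumina NextSeq500. Each hexamer's frequency of reads for a factor, divided by the matching frequency for the tag-only sample, gives the binding signal.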

Another assay concerns the target ETV5 (Homo sapiens, UniProt P41161 1-510). To be noted: protein: recombinant; tags: N-terminal GST; dsDNA, one strand shown. In a few lines: as §1
The next assay concerns the target HSF1 (Homo sapiens, UniProt Q00613 1-529). To be noted: protein: recombinant; tags: N-terminal GST; chain copies: 3; dsDNA, one strand shown. In a few lines:
as §1

The target of the next assay is T2, SPIC (Homo sapiens, UniProt Q8N5J4 1-248).
T2 sequence: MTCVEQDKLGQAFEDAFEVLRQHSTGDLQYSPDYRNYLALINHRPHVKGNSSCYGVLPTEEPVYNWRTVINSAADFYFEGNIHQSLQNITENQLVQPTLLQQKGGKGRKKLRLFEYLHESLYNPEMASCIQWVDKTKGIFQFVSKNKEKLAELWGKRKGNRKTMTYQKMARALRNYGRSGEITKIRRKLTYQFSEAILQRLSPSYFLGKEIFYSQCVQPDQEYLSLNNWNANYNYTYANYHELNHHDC
The following applies: protein: recombinant; tags: N-terminal GST; dsDNA, one strand shown. The method, boiled down: as §1

The target in a further assay is ELF4 (Homo sapiens, UniProt Q99607 1-663). The following applies: protein: recombinant; tags: N-terminal GST; dsDNA, one strand shown. The method, boiled down:
as §1

Another assay has as its target T3, ELK4 (Homo sapiens, UniProt P28324-2 1-405).
T3 sequence: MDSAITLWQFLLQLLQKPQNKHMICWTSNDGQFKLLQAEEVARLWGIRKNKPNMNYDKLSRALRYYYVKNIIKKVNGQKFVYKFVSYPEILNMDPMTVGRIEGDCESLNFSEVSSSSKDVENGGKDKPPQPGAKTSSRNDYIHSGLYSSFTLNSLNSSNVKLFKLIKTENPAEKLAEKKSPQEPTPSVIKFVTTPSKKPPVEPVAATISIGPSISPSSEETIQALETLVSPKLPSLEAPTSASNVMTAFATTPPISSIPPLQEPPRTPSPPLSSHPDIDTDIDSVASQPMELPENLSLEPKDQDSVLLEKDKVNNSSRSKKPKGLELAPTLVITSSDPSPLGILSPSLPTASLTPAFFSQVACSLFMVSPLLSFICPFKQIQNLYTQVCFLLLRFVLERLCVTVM
The following applies: protein: recombinant; tags: N-terminal GST; dsDNA, one strand shown. In a few lines:
as §1

For another assay, the target named is T4, ETV2 (Homo sapiens, UniProt O00321 1-342).
T4 sequence: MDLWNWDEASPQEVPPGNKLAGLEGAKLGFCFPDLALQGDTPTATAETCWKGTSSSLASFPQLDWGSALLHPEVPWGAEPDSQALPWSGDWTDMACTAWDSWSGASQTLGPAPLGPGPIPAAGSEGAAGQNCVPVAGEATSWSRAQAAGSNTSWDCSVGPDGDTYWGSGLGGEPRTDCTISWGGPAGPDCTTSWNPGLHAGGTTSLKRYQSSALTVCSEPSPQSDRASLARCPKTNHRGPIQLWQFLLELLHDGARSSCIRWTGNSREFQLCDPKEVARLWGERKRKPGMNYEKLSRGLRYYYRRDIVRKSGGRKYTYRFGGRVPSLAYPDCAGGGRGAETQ
The following applies: protein: recombinant; tags: N-terminal GST; dsDNA, one strand shown. The method, boiled down:
as §1

The next assay deals with T5, ELF3 (Homo sapiens, UniProt P78545 1-371).
T5 sequence: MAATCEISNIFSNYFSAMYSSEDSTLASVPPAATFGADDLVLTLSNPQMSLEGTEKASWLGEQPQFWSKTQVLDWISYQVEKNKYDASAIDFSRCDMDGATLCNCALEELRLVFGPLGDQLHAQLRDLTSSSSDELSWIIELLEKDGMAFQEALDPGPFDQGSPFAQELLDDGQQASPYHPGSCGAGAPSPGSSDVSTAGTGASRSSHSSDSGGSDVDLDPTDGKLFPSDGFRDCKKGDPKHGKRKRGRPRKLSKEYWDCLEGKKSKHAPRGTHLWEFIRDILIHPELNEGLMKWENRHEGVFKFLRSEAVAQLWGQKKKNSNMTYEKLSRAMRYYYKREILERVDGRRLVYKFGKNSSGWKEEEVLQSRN
To be noted: protein: recombinant; tags: N-terminal GST; dsDNA, one strand shown. The method, boiled down:
as §1

The next assay deals with CRX (Homo sapiens, UniProt O43186 1-299). To be noted: protein: recombinant; tags: N-terminal GST; dsDNA, one strand shown. The method, boiled down: as §1
For another assay, the target named is ETV1 (Homo sapiens, UniProt P50549 1-477). To be noted: protein: recombinant; tags: N-terminal GST; dsDNA, one strand shown. In a few lines:
as §1

A further assay deals with T6, ERF (Homo sapiens, UniProt P50548 1-548).
T6 sequence: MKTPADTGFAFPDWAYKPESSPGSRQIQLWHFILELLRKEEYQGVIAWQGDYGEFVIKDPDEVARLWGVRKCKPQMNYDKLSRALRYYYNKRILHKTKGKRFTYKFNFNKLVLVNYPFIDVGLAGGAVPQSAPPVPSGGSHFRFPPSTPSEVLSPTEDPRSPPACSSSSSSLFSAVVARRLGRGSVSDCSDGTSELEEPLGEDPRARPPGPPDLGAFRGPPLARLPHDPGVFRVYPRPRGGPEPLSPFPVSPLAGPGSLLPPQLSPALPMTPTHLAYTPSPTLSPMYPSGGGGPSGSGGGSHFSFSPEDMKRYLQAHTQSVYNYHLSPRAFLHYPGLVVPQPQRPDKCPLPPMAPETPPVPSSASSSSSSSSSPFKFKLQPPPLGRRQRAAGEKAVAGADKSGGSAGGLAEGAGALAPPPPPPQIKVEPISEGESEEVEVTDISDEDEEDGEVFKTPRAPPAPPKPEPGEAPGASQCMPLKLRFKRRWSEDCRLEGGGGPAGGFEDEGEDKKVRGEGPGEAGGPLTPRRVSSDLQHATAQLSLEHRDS
To be noted: protein: recombinant; tags: N-terminal GST; dsDNA, one strand shown. The method, boiled down:
as §1

Another assay addresses T7, ETV3L (Homo sapiens, UniProt Q6ZN32 1-361).
T7 sequence: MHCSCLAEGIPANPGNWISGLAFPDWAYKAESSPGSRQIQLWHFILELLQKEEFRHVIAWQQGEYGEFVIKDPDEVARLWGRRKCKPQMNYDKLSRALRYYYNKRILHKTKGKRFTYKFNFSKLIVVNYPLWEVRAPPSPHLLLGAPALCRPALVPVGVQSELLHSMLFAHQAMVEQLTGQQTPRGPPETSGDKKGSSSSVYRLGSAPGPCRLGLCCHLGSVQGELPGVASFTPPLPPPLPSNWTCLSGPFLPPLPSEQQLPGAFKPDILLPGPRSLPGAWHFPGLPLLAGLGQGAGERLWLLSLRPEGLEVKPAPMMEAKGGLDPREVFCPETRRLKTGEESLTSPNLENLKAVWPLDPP
To be noted: protein: recombinant; tags: N-terminal GST; dsDNA, one strand shown. The method, boiled down:
as §1

The next assay has as its target T8, ETS2 (Homo sapiens, UniProt P15036 1-469).
T8 sequence: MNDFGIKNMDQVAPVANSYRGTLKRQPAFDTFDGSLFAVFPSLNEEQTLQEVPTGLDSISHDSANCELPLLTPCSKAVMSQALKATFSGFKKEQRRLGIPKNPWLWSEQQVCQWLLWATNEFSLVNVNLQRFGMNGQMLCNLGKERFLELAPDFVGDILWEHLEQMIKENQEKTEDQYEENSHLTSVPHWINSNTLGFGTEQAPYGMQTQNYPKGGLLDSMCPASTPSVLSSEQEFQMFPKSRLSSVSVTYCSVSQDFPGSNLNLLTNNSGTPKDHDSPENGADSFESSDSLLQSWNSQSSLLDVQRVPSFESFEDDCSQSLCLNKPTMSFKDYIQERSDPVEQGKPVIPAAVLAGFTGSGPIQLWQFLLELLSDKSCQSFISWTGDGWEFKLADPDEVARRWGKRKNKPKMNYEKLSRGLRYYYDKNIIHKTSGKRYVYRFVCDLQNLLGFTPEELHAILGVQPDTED
To be noted: protein: recombinant; tags: N-terminal GST; dsDNA, one strand shown. In a few lines: as §1

The target in a further assay is T9, SPDEF (Homo sapiens, UniProt O95238 1-335).
T9 sequence: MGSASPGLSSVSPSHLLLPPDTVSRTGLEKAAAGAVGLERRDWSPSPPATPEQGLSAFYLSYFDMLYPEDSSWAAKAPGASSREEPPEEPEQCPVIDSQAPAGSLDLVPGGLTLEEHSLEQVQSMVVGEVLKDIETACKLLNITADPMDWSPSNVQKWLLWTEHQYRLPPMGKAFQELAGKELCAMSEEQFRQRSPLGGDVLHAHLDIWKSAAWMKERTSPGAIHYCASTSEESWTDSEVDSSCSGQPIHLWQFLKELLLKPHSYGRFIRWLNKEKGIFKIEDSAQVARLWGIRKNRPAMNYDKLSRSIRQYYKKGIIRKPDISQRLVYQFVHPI
To be noted: protein: recombinant; tags: N-terminal GST; dsDNA, one strand shown. The method, boiled down: as §1

The target of the next assay is T10, ETV7 (Homo sapiens, UniProt Q9Y603 1-341).
T10 sequence: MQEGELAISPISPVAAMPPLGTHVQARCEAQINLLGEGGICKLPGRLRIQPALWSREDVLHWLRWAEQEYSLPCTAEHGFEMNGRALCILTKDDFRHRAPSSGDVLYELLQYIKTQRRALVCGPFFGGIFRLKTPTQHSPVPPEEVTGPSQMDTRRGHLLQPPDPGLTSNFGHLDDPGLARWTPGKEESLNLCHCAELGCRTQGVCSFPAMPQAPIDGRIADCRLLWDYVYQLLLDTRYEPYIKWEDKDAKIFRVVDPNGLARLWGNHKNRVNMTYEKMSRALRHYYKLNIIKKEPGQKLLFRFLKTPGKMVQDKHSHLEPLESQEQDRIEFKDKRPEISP
To be noted: protein: recombinant; tags: N-terminal GST; dsDNA, one strand shown. The method, boiled down:
as §1

In a further assay the target is T11, ELF5 (Homo sapiens, UniProt Q9UKW6-2 1-255).
T11 sequence: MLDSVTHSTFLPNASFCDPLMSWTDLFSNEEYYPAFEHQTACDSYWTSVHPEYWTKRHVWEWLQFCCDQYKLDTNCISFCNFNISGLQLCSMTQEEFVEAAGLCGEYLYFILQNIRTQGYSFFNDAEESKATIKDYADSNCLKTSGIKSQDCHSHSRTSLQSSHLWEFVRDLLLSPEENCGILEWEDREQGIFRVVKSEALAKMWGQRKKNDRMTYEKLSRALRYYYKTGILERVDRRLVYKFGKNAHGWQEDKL
The following applies: protein: recombinant; tags: N-terminal GST; dsDNA, one strand shown. The method, boiled down: as §1

The next assay has as its target T12, ETV3 (Homo sapiens, UniProt P41162-2 1-143).
T12 sequence: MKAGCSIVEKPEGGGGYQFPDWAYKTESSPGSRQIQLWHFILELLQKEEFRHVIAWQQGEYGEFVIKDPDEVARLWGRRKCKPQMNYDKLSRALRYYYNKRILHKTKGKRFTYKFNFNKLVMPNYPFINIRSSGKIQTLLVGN
To be noted: protein: recombinant; tags: N-terminal GST; dsDNA, one strand shown. In a few lines:
as §1

Another assay has as its target ETV6 (Homo sapiens, UniProt P41212 1-452). The following applies: protein: recombinant; tags: N-terminal GST; dsDNA, one strand shown. In a few lines:
as §1

ETV5, sequence (P41161 whole entry): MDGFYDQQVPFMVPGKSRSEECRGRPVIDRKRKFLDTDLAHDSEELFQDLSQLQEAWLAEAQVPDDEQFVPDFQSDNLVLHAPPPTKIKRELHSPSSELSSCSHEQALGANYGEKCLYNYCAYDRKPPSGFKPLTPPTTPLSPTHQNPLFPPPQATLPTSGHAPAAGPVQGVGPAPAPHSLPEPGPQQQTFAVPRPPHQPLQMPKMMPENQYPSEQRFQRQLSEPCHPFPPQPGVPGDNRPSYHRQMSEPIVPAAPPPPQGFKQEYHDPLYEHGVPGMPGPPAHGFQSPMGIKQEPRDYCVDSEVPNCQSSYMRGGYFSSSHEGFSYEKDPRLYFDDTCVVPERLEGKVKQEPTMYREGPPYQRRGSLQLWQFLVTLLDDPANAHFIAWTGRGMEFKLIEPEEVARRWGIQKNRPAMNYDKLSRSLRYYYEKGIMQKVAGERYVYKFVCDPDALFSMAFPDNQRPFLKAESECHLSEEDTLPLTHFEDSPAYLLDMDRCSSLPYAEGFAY
HSF1, sequence (Q00613 whole entry): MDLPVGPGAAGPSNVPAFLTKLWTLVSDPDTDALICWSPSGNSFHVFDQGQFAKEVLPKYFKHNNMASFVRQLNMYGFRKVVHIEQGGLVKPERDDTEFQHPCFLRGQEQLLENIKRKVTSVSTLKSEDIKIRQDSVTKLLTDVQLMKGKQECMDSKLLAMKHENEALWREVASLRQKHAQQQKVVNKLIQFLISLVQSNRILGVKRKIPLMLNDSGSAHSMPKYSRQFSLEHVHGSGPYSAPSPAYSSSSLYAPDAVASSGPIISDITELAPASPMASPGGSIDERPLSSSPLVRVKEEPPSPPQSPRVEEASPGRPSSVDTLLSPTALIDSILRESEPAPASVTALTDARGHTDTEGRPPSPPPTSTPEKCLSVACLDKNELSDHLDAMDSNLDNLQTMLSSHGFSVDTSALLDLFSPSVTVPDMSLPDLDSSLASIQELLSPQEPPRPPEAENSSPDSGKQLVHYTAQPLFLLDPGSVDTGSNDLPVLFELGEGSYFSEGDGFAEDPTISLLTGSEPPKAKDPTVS
ETV6, sequence (P41212 whole entry): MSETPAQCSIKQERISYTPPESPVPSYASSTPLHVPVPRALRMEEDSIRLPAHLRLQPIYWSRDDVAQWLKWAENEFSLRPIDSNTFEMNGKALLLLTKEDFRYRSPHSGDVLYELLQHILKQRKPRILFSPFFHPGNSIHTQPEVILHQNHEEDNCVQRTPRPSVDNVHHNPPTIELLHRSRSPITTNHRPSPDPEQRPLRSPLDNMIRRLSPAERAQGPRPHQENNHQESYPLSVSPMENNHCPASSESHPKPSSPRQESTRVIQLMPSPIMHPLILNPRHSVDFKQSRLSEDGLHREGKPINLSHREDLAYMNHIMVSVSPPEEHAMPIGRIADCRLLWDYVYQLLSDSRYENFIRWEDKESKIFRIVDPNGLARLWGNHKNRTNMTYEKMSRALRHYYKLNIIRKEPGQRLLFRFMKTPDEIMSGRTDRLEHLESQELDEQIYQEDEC
ETV1, sequence (P50549 whole entry): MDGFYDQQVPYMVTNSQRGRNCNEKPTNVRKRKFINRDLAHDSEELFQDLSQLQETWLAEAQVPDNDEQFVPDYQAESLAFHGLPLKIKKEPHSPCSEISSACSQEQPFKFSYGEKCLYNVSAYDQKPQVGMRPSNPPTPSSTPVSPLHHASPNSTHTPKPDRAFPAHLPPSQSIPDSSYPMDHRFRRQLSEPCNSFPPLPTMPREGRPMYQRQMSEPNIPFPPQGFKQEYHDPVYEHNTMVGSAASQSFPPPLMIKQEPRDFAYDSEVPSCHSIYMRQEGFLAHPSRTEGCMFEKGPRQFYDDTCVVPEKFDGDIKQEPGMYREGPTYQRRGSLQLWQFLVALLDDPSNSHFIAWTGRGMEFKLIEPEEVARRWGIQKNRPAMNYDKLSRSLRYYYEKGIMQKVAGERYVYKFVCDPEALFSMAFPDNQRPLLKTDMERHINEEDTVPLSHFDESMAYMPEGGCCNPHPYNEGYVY
ELF4, sequence (Q99607 whole entry): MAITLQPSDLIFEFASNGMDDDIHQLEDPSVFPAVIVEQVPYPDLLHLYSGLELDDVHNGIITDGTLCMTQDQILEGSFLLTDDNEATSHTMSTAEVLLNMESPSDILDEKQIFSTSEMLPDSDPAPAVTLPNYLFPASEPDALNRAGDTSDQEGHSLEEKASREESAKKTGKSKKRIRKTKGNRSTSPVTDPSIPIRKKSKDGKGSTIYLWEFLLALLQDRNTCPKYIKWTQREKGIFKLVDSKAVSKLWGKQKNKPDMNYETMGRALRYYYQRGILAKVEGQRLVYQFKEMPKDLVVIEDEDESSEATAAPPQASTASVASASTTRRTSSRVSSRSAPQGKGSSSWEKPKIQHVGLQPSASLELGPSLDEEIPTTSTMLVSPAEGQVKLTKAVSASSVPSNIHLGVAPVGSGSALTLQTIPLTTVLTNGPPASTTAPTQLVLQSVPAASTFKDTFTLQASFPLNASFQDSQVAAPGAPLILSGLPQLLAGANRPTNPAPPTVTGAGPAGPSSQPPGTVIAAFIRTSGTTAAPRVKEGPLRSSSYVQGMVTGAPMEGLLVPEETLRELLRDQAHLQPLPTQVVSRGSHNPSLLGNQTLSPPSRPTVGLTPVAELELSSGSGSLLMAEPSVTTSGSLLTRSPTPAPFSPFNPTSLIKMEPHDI
CRX, sequence (O43186 whole entry): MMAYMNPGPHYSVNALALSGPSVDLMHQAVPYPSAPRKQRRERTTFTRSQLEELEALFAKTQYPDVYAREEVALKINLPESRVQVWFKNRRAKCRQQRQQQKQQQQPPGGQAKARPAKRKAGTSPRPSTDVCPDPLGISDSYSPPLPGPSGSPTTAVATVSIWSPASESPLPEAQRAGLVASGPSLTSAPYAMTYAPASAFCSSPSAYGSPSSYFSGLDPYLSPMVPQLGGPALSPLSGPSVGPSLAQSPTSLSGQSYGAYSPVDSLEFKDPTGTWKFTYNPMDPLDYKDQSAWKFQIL

On to TTCCTA, for which the binding signal was 1.62 fold enrichment (6-mer frequency, TF over GST control) in the assay with FEV; 1.79 fold enrichment (6-mer frequency, TF over GST control) with ETV5; 1.59 fold enrichment (6-mer frequency, TF over GST control) with HSF1; 1.67 fold enrichment (6-mer frequency, TF over GST control) in the assay with SPIC; 1.57 fold enrichment (6-mer frequency, TF over GST control) with ELF4; 1.52 fold enrichment (6-mer frequency, TF over GST control) with ELK4. Further, the binding signal in the assay with ETV2 is 1.77 fold enrichment (6-mer frequency, TF over GST control); with ELF3, 1.84 fold enrichment (6-mer frequency, TF over GST control); with CRX, 1.47 fold enrichment (6-mer frequency, TF over GST control); with ETV1 it was 1.72 fold enrichment (6-mer frequency, TF over GST control); in the assay with ERF it was 1.54 fold enrichment (6-mer frequency, TF over GST control); in the assay with ETV3L, 1.57 fold enrichment (6-mer frequency, TF over GST control). Further, the binding signal with ETS2 is 1.8 fold enrichment (6-mer frequency, TF over GST control); with SPDEF it was 1.6 fold enrichment (6-mer frequency, TF over GST control); in the assay with ETV7, 1.64 fold enrichment (6-mer frequency, TF over GST control); with ELF5, 2.04 fold enrichment (6-mer frequency, TF over GST control); with ETV3, 1.89 fold enrichment (6-mer frequency, TF over GST control); with ETV6, 1.99 fold enrichment (6-mer frequency, TF over GST control).
